# Source: PubChem BioAssay (NCATS)
# Results filed as inconclusive are left out. Calls of active or inactive are those of the source. The call rests on the fitted dose curve; in most records, active means well fitted inhibition curve with a large enough effect; inconclusive means small, poorly fitted or top-dose-only effect; inactive means flat fitted curve, though single readings scatter.
# Tested on: Zika virus NS2B-NS3 protease
# Test: Primary screen GU AMC qHTS for Zika virus inhibitors (AID 1347154);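 further: 0% = no-inhibitor control and -100% = no-enzyme control; nearly all actives have a fitted effect of over 70% in size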
# Conditions: Zika NS2B-NS3 unlinked protease, AMC fluorogenic substrate; series mostly up to 54.1 µM; activity change, negative = inhibition: at the top concentration
# From the text: Avindra Nath, Ph.D., National Institute of Neurological Disorders and Stroke (NINDS), Bethesda, MD
# Radhakrishnan Padmanabhan, Ph.D., Georgetown University (GU), Washington D.C.
# Zika Virus causes congenital defects, including microcephaly and is associated with Guillain-Barre syndrome, eningoencephalitis and myelitis in infected adult. […] Using a target-based approach, we hope to establish a screening paradigm to uncover novel, cell-active NS2B-NS3 protease (Zika Virus) specific inhibitors from NCATS' collection of small molecules using qHTS.
# Early Translation Branch (ETB)
# National Center for Advancing Translational Sciences (NCATS), Rockville, MD
# National Institute of Health (NIH), Bethesda, Maryland
# Padmanabhan lab provided the NS2B hydrophilic domain and NS3 protease domain in a noncovalent complex used for the unlinked assay. Control compound aprotinin is obtained from Thermo Scientific (#78432; Waltham, Massachusetts). NS2B-NS3 AMC substrate (Bz-Nle-Lys-Arg-Arg-AMC; Nle-KRR-AMC) purchased from Bachem (#I-1995; Torrance, CA). Ac-VKTGKR-AMC purchased from Genscript or Bachem, Ac-FAAGKR-AMC purchased from Genscript, Ac-GLVKRR-AMC purchased from Genscript, Ac-LKKR-AMC purchased from Genscript.
# GU AMC unlinked NS2B-NS3 protease qHTS protocol
# Briefly, 3 microL of Zika virus unlinked NS2B-NS3 protease (25 nM for linked final concentration), in assay buffer (10 mM Tris-HCl pH 8.0 with 0.01% Tween 20) was dispensed into a 1,536-well solid-bottom black plate (Greiner Bio One, Monroe, NC). […] Plates were then read immediately on a ViewLux High-throughput CCD imager (PerkinElmer, Waltham, MA) equipped with standard UV fluorescence optics (340(30) nm excitation, 450(20) nm emission) then incubated (room temperature, protected from light) for 15 minutes (~20% conversion). The change in fluorescence intensity over the 15-minute reaction period was normalized against no-inhibitor and no-enzyme controls and the resulting percent inhibition data were fitted to a 4-parameter Hill equation. Aprotinin was used as the intraplate control.
Structure (SMILES),"activity change, negative = inhibition",Potency
CC1CC2CCC(O2)C(C)C(=O)OC(C)CC2CCC(O2)C(C)C(=O)OC(C)CC2CCC(O2)C(C)C(=O)OC(C)CC2CCC(O2)C(C)C(=O)O1 (stereo not given),11.5% (inactive),
CCCC(=O)OCC[N+](C)(C)C,5.87% (inactive),
O[C@H]1[C@H](O)[C@@H](O)CN2CC[C@H](O)[C@H]12,-2.4% [at 104 µM] (inactive),
C=C1[C@@H](C)[C@H]2[C@H](Cc3ccccc3)NC(=O)[C@]23[C@H](OC(C)=O)/C=C/[C@](C)(O)C(=O)[C@@H](C)C/C=C/[C@H]3[C@@H]1O,20.2% (inactive),
CC(=O)C1CCC2C3CCC4CC(C)(O)CCC4(C)C3CCC12C (stereo not given),10.2% (inactive),
C[C@]12CC[C@H]3[C@@H](C[C@H](F)C4=CC(=O)CC[C@@]43C)[C@@H]1CC[C@@H]2O,12.8% (inactive),
Cc1c(C(=O)c2cccc3ccccc23)c2cccc3c2n1[C@@H](CN1CCOCC1)CO3,0.509% (inactive),
COc1ccc2[nH]cc(CCN(C)C)c2c1,12.7% (inactive),
CCC(Sc1ccccc1)C(=O)OC1CC2CCC(C1)N2C (stereo not given),-8.55% (inactive),
CCCCC/C=C\C[C@@H](/C=C/C=C\C/C=C\CCCC(=O)O)OO,11.4% [at 0.59 µM] (inactive),
Cc1ccc2c(c1)Cc1c(C(=O)NC3CCCCC3)nn(-c3ccc(Cl)cc3Cl)c1-2,13.1% (inactive),
CC(C)[C@H](NC(=O)[C@H](CCC(=O)O)NC(=O)[C@H](Cc1ccccc1)NC(=O)[C@H](C)NC(=O)[C@@H](N)Cc1ccc(O)cc1)C(=O)N[C@H](C(=O)NCC(N)=O)C(C)C,2.64% [at 6.83 µM] (inactive),
C=C(C)[C@H]1C2C(=O)O[C@H]1[C@H]1OC(=O)[C@@]34O[C@@H]3C[C@]2(O)[C@@]14C,8.4% (inactive),
C/C=C1/C[N@@+]2(C)CC[C@]34C(=C(C=O)[C@H]1C[C@H]32)Nc1ccccc14,-7.93% (inactive),
CCCN(C/C=C/I)C1CCc2ccc(O)cc2C1 (stereo not given),-19.2% (inactive),
CP(=O)(O)CCCN,,inactive
N#CC(C#N)=Cc1cc(O)c(O)c([N+](=O)[O-])c1,12.1% (inactive),
O=C1Nc2cc(Cl)c(Cl)cc2N2CCNC[C@H]12,2.12% (inactive),
COc1ccc(CCN)cc1O,3.76% (inactive),
CN1CCN(c2ccc3ccccc3n2)CC1,-3.11% (inactive),

Structure (SMILES),"activity change, negative = inhibition",Potency
CO[C@@H]1C[C@@H](C[C@H]2CC[C@H](C)[C@@H]([C@@H](C)C(=O)O)O2)O[C@]2(O[C@](C)([C@H]3CC[C@@](C)(C4OC([C@H]5O[C@@](O)(CO)[C@H](C)C[C@@H]5C)C[C@@H]4C)O3)C[C@H]2C)[C@@H]1C (stereo not given in full),13.2% [at 25.8 µM] (inactive),
O=C(/C=C/c1ccc(Cl)cc1)N[C@@]12CCC(=O)[C@@H]3Oc4c(O)ccc5c4[C@@]31CCN(CC1CC1)C2C5,-6.27% (inactive),
CCCCC/C=C\C/C=C\C/C=C\CCCCCCC(=O)NCCO,14.4% [at 6.83 µM] (inactive),
CN(CCCC(=O)c1cccnc1)N=O,4.86% (inactive),
Clc1ccc(C2CC3CCC2N3)cn1 (stereo not given),,inactive
O[C@@H]1CCCN2C[C@@H](O)[C@@H](O)C12 (stereo not given in full),16.2% [at 194 µM] (inactive),
CN1C(=O)CCS(=O)(=O)[C@H]1c1ccc(Cl)cc1,6.01% (inactive),
O=C(O)/C=C/CO,,inactive
COC(=O)/C=C\C(=O)N[C@@H]1CC[C@@]2(O)[C@H]3Cc4ccc(O)c5c4[C@@]2(CCN3CC2CC2)[C@@H]1O5,0.388% (inactive),
C(=C/c1ccccc1)/CN1CCN(CCOC(c2ccccc2)c2ccccc2)CC1,-0.0032% (inactive),
CC(C)(O)[C@@H]1[C@H]2OC(=O)[C@@H]1[C@]1(O)C[C@H]3O[C@]34C(=O)O[C@H]2[C@@]14C (tested in a mixture with another compound),7.7% (inactive),
C=CCN1C[C@H](C)N([C@H](c2ccc(C(=O)N(CC)CC)cc2)c2cccc(O)c2)C[C@H]1C,-0.212% (inactive),
O=C1C2CCN(CC2)C1(CO)CO,6.88% (inactive),
NCCc1ccccn1,4.74% (inactive),
CC(C)=CCCN1CCC(NC(=O)C(O)(c2ccccc2)C2CCCC2)CC1 (stereo not given),10.6% (inactive),
NC[C@H](CS(=O)(=O)O)c1ccc(Cl)cc1,-2.83% (inactive),
CNCC/C=C\c1cccnc1,14.6% (inactive),
C=C1[C@@H](O)C2C=CC[C@H](C)C(=O)[C@@](C)(O)C=C[C@@H](OC(C)=O)[C@@]23C(=O)N[C@H](Cc2ccccc2)[C@@H]3[C@@H]1C (stereo not given in full),10.9% (inactive),
c1ccc([C@H]2CNCc3ccccc32)cc1,7.48% (inactive),
CC(C)(C)NC[C@@H](O)COc1cccc2[nH]c(C#N)cc12,17.1% (inactive),
